Results from the supplement of paper PMC11417369.
The full ranking holds about 25,000 sequences; the median of “ln(normalized median fluorescence intensity)” is about 9.7, and the highest 2% start at about 11. The sample as a whole holds a higher share of the highest values than the screen did.

The sequences below were run on PfAP2-HC AP2 domain (GST-tagged) (assay: gcPBM binding intensity (ln(normalized median fluorescence intensity)); higher = stronger DNA binding).
Summary of the method: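 Binding intensity is the highest Masliner-normalised natural-log median intensity over replicate spots in either probe orientation. To obtain it, GST-tagged P. falciparum DNA-binding domains made in E. coli were incubated for 1 h on an Agilent 4 × 180k array of primer-extended double-stranded 36-bp intergenic genomic probes plus negative controls. Detection used Alexa488 anti-GST antibody with scanning at 488 nm.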

| Sequence | gcPBM binding intensity (ln) |
| --- | --- |
| CATACATACAAACACACACACATATATATATATATA [CACACA_site43] | 10.2 |
| CATATATAAAAAAACACACACATATTTATATTTATA [CACACA_site6682] | 10.3 |
| TAAATAAAAAAACACACACACATATATATATATATA [CACACA_site2269] | 11.4 |
| AAAAAAAAAAAAAATACACACACATAAAAAAAAAAA [CACACA_site8555] | 10.9 |
| ATCTTTTATATATTCACACATAAAATTATACAGATA [CACACA_site5277] | 9.46 |
| GGTACATACAAACACACACACAAAAAAAAAAAAATA [CACACA_site1577] | 10.3 |
| TTTTATAAATATTATACATGCATAATGATAAAAAAA [TGCATGCA_site927] | 9.55 |
| GACAATAAAAAGAAAAGTACATATATAAATTAACCA [XGTACX_site7858] | 9.65 |
| TGTATGTTTATTTATCGTACATATATATATATATAT [XGTACX_site7315] | 10.1 |
| AACAAAAATGAAAAAACACACATAACATATATAAAT [CACACA_site740] | 10.1 |
| TATATATAGAAACACACACACACATATATATATATT [CACACA_site2539] | 11.3 |
| TATTTATAGATATATACACACATATTTATATTTATA [CACACA_site6441] | 9.78 |
| TATAGACAAACACATACATGCATACATACATACATA [TGCATGCA_site273] | 9.75 |
| GCTTGGATATATTAATGTACTTATATATTATGTTGT [XGTACX_site3768] | 9.82 |
| TTTTATCATATTTATTGTACACATAATATACATATC [XGTACX_site1145] | 9.99 |
| CACGCGAACATACATACACACACATATATATATATG [CACACA_site7951] | 10.1 |
| AACATTCTATGTTGCACACAAAGAGAAAAATTTATT [CACACA_site3995] | 9.78 |
| TATAAATAAAAACACACACACATATATATATATATA [CACACA_site2319] | 10.4 |
| ATATACTTTTTTTTTTTTTTTTTAACGTTATTTATG [CACACA_negctrl_site1277] | 9.64 |
| ATTAAATAAAATCATGCACACAATATATATTTTAAG [CACACA_site2495] | 9.71 |
| CAAAGACACAAACACACACACACATACATACATACA [CACACA_site453] | 11.3 |
| AAATTGGGGCTTGTTACACACTTAGTGCGAGTTCTA [CACACA_site582] | 9.75 |
| ATATATAACGTGCACACACACATTTACGTATGAATA [CACACA_site6948] | 10 |

| Sequence | gcPBM binding intensity (ln) |
| --- | --- |
| AAAAAAAAAAAAAAAACACACATATCTGTATTTATA [CACACA_site5760] | 9.75 |
| AATAATAAATCAAACTGTACATATATTTTCAATCTA [XGTACX_site3344] | 9.61 |
| TCTCATAGGAAACACACACACACACCCACATATATA [CACACA_site1738] | 11 |
| TATTTTTAATATTTTGCATGCAGTATTTTATAAAAT [TGCATGCA_site250] | 9.52 |
| TACAAAATGGGGAACACACACATATATAAATAAATA [CACACA_site7751] | 11.1 |
| GTTTTCATCCAAAAAAGTACATTTATTTTTATACGA [XGTACX_site1039] | 9.39 |
| ATAATTCATGTTTAGTGTACAAAAAATTAAAGCAAC [XGTACX_site8891] | 9.87 |
| AAAAAAAACGGACACACACACATAAATATATATAAA [CACACA_site4260] | 11.3 |
| TTTTTATTTATTAATACACACACACCCACCCACAAA [CACACA_site7965] | 10.4 |
| AAAAAAAAAAAAAACACACACACAAAATAAACAAAC [CACACA_site2720] | 10.8 |
| ATAGTAAACGAAATAAAAAGATTAGCATAATATCCT [CACACA_negctrl_site1730] | 9.79 |
| ATACATATTCTTATTTGTACTTATTATAAAATGGTC [XGTACX_site6584] | 9.56 |
| TATTAAACTGGACACACACACACACCCATATATAAA [CACACA_site4579] | 11.2 |
| TTAAAAAAAAAACACACACACATACCCATATATATA [CACACA_site5768] | 10.4 |
| CTTATATTTAGACACACACACAATAAAATGAAAAAA [CACACA_site1031] | 10.3 |
| ACATTATGCCATAAATGTACACATACATATACACAG [XGTACX_site1330] | 9.66 |
| AAACAATTTAGACATACACACAAAAATAATATTATA [CACACA_site384] | 10.3 |
| AAAAAAAAAAAAAAAACACACATACACGCACGCACA [CACACA_site7569] | 10.8 |
| TTAAAGCACCCATGCACACACACAAAGGAAAAGAAA [CACACA_site233] | 10.2 |
| AATGGAAAAATAGGCACACACACATAAATACAGATA [CACACA_site4844] | 11.2 |
| TATTTATTGTGATACTTATATTACTTAATGATTAAA [CACACA_negctrl_site676] | 9.41 |
| AACGATTTACATCACTGTACTAATGATATACCTCAT [XGTACX_site7463] | 9.85 |
| AACAATCAAATAGACACACACACACCCAAACATAAA [CACACA_site2757] | 10.6 |

| Sequence | gcPBM binding intensity (ln) |
| --- | --- |
| CATACATACAAACACACACACACACCCATATATATA [CACACA_site2918] | 11.1 |
| TGGGAGCACAGACACACACACACACCGATATATATA [CACACA_site8001] | 11.3 |
| GAAATAAATATATATGCATGTACTTTAATATTATTA [TGCATGCA_site904] | 9.66 |
| TATACGCAGAAACACACACACATACACCCACATACA [CACACA_site1723] | 10.6 |
| AATAACCACGGACACACACACATATATATATATATA [CACACA_site5873] | 10.9 |
| AATATATAAATATATACACACAAAAACATATATATA [CACACA_site1318] | 9.99 |
| TTTTACCTAAATATCACACATATTTAAATATATATA [CACACA_site5597] | 9.57 |
| GTAGAGCATAATAAAACACACACATACATACATATA [CACACA_site8217] | 10.4 |
| TCATAGTATAGACACACACACACACGCATATAAATA [CACACA_site6915] | 10.5 |
| CATTTGCACACGCACACACACATAAAAAGAAAAATA [CACACA_site6297] | 11.1 |
| TAAACATTTTTGCACGCACACAAAAAAAAAATAAAA [CACACA_site167] | 10.3 |
| ATACCTATTTGATGAGTGCATTATCCAATATATGTA | 9.59 |
| TTATAAATAAAAAATACACACATATATATATATATA [CACACA_site207] | 9.57 |
| TTATCATTTTAATGGTGTACTCAATAAAAACTTTAA [XGTACX_site4595] | 9.13 |
| CAAAACATTTTATCTACACACATATATAAATAAATA [CACACA_site3220] | 9.77 |
| TATATATATATAGACACACACACACCCATATATATA [CACACA_site4117] | 10.9 |
| CAATATAAAAAACACACACACAAACATATATTTATA [CACACA_site3703] | 10.5 |
| AAAATATATTAAGGCACACACATACAGATATATATA [CACACA_site5951] | 11.1 |
| AAGTATTACAACCACACACACACCTATATATCATAG [CACACA_site7878] | 11 |
| TTTTTTAAAAAAGTTTTCTGTATTTATATATATATA [CACACA_negctrl_site31] | 9.48 |
| TACACGTTCTACATTTGTACTTAATTTATACATAAG [XGTACX_site1579] | 9.79 |
| TATATATCAAGACACACACACATATATTTATTTATA [CACACA_site7733] | 11.2 |
| ATGGTACATACATACACACACACAAAAAAAAAAAAA [CACACA_site1578] | 11.3 |

| Sequence | gcPBM binding intensity (ln) |
| --- | --- |
| CAAACACCCAAACACACACACACATACATACATACA [CACACA_site8044] | 10.7 |
| CACGCATACAGACACACACACACACCCATATATATA [CACACA_site636] | 10.6 |
| GTATTATATTTTAATACACACCCAAATATTAAAAAG [CACACA_site8968] | 9.77 |
| ACCATATAAATAAACACACACACACCCATATATATA [CACACA_site2321] | 10.6 |
| ATTTGAAATGCATGAACACACACAGCTATAAATGCA [CACACA_site8229] | 9.82 |
| GGACAACAAACAAACACACACAAAAAAAAAATAAAA [CACACA_site3791] | 11 |
| TTATATATAGATCACACACACACACCGGTTTTAAAA [CACACA_site4220] | 11.2 |
| AATAAGTAACAAAATACACACATATATATAATTATA [CACACA_site1837] | 10.1 |
| AAAAAAAAATTAAAAACACACATATATATATATATA [CACACA_site1580] | 9.73 |
| AAAAAATAAAAAAAAACACACACATACAAGCATATA [CACACA_site8451] | 11.1 |
| AAATACCTTATATATACACACTATGTTTTTCTTTTT [CACACA_site4792] | 9.97 |
| AAATTATAATATAATACACACATAAAAAAAAAAAAA [CACACA_site7] | 9.79 |
| AAAAAATATATTAAGGCACACACATACATATATATA [CACACA_site9239] | 10.2 |
| AAGGTGGAAACAATTACACACACACTAATAAAAAAA [CACACA_site9051] | 10.8 |
| AACTCTTAGAATGACGGTACAGTATAATAGGTGAAC [XGTACX_site7163] | 9.69 |
| TAATATATTAATATATGTACATATTTATATATCTAC [XGTACX_site7117] | 9.81 |
| AAATATAAATGGTAATACACATACACACACACATAC [XGTACX_negctrl_site459] | 10.5 |
| CACCCATAAATATACACACGCACAACACAAAATAAA [CACACA_site2903] | 10.7 |
| AAGATAACAAGTAATCAATCTAATTATTAATTATAT [CACACA_negctrl_site1713] | 9.52 |
| CAAGGAACCAGACACACACACATAAATGTATATATA [CACACA_site752] | 10.2 |
| AGGGTTACAAGAGGAACACACAAAAAAATAAATAAA [CACACA_site1436] | 10 |
